The AC50 is the concentration at which the activity in the assay is half-maximal.

One compound from PubChem BioAssay AID2284173 (EPA ToxCast) can be followed below.

Activity calls are given as the source filed them. How the source made its calls: active means hit-call score of the fitted dose curve at least 0.9, where 1 is the maximum; inactive means score below 0.9.

The subject of this experiment is rat KATP Antagonism, gene 24521. As to the kind of experiment: ERF_FR_IC_rKCNJ1: Eurofins (ERF) Potassium Ion Channel Mass Spectrometry Ligand Binding LeadHunter Assay for rat KATP Antagonism. The protocol: ERF_FR_IC_rKCNJ1 is a biochemical, single-readout assay that uses extracted gene-proteins in a cell-free assay. Measurements were taken 1 hour after chemical dosing in a 96-well plate. See KATP Rat Potassium Ion Channel Binding (Antagonist Radioligand) Assay, Cerep.ERF_FR_IC_rKCNJ1 is an assay component calculated from the ERF_FR_IC_rKCNJ1 assay. It is designed to measure radioligand binding using a type of binding reporter as detected by scintillation counting with radiometry technology.Data from the assay component ERF_FR_IC_rKCNJ1 was analyzed at the assay endpoint, ERF_FR_IC_rKCNJ1, in the positive analysis fitting direction relative to DMSO as the negative control and baseline of activity. Using a type of binding reporter, loss-of-signal activity can be used to understand changes in binding as they relate to gene KCNJ1. To generalize the intended target to other relatable targets, this assay endpoint is annotated to the ion channel intended target family, where the subfamily is voltage gated (Potassium).
Rat cells are incubated for 60 minutes at room temprature with Glibenclamide (0.07 nM) as ligand and Glibenclamide-d3 (30nM) as control inhibitor. Test Sample Requirements: Minimum for 1) Screen: 60 ul of 10 mM stock -OR- 1 mg (pre-weighed) for 10 uM final testing. 2) Dose Response: 90 ul of 10 mM stock -OR- 1 mg (pre-weighed) for a top concentration at 10 uM.
In the case of `O=C(/C=C/c1ccc(O)cc1)CC(=O)/C=C/c1ccc(O)cc1`, the AC50 is 880 nM (active).
